High-throughput results as filed in PubChem BioAssay.
Most compounds without a hit are left out; they make up all but 17% or so of the library.
ClpP mod: qHTS Assay for Activators of ClpP | ATP-dependent Clp protease proteolytic subunit (Bacillus subtilis (strain 168)), P80244 | purified B. subtilis ClpP, FRET peptide cleavage, 20 min | Potency, µM (titrated, usually from 57.5 µM), without a hit: top-dose activity change, negative = active | 340,000 compounds, 1.9% hits | AID 651965, 2013; active = well fitted falling curve with a large enough effect; inconclusive = small, poorly fitted or top-dose-only effect; inactive = no such curve, though single readings can be large or run the other way; also: the source files actives as falling curves though it sought activators and does not explain the sign; nearly all actives have a fitted effect of over 65% in size
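Purified B. subtilis ClpP, 10 microg/mL final in Tris/HCl pH8 with KCl, BSA, glycerol and Tween-20, cleaved an Abz/nitrotyrosine-quenched decapeptide. Fluorescence (ex 320, em 430) was read at 0 and 20 min at room temperature. Delta was normalized to 5.8 microM ADEP and DMSO/no-enzyme controls.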
DT40 TDP1 no CPT: qHTS for Inhibitors of human tyrosyl-DNA phosphodiesterase 1 (TDP1): qHTS in cells in absence of CPT | DT40 Tdp1-/- hTDP1 cells, no CPT, ATP luminescence, 48 h | Potency, µM (top dose mostly 46.2 µM), for inactives: top-dose activity change, negative = growth inhibition, actives largely listed as inhibitors | 420,000 compounds, 15% hits | AID 686978, 2013; also: % is scaled to controls: 0 for no effect and ±100 for the full control effect; nearly all actives have a fitted effect of over 55% in size
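Cells were dispensed at 400 per well, compounds added by pin tool, plates incubated ≥48 hr at 37 °C, then CellTiter-Glo added for 30 min at room temperature before luminescence reading. Line: DT40 Tdp1-/- complemented with hTDP1; camptothecin omitted.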
TDP1 inh: qHTS Assay for Inhibitors of Tyrosyl-DNA Phosphodiesterase (TDP1) | Tyrosyl-DNA phosphodiesterase 1 (Homo sapiens), Q9NUW8 | recombinant TDP1, AlphaScreen DNA substrate cleavage | Potency, µM (top dose mostly 130 µM), for inactives: top-dose activity change, negative = inhibition, hits mostly inhibitors | 350,000 compounds, 0.28% hits | AID 485290, 2010; also: % is scaled to controls: 0 for no effect and ±100 for the full control effect; nearly all actives have a fitted effect of over 40% in size
Target sequence (Q9NUW8 whole entry, looked up): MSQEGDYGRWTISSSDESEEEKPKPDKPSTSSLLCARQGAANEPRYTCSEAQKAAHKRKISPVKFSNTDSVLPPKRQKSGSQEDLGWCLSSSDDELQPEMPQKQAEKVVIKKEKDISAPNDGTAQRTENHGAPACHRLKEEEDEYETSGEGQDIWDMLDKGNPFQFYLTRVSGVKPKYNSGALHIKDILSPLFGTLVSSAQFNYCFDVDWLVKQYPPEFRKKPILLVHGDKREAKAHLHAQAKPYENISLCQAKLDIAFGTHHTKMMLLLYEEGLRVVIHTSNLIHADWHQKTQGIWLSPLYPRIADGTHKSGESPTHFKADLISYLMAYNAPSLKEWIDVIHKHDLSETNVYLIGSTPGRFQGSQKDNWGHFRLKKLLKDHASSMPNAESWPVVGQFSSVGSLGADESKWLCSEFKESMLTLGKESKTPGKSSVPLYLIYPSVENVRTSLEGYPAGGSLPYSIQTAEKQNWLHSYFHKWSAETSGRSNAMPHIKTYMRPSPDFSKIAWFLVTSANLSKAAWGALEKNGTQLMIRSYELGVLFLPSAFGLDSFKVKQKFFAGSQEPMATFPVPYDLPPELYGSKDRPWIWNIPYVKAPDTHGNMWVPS
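Compounds were preincubated with Tdp1 (1 nM final) for 15 min at room temperature before substrate (15 nM final) started a 5 min reaction; beads (10 ug/ml final) were then added for 10 min before AlphaScreen detection.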
TDP1 cell CPT: qHTS for Inhibitors of human tyrosyl-DNA phosphodiesterase 1 (TDP1): qHTS in cells in presence of CPT. Potency, µM (doses to about 46.2 µM), for inactives: at the highest dose activity change, negative = growth inhibition, usual class: inhibitors. chicken DT40 Tdp1-/-;hTDP1 cells + 20 nM CPT, ATP luminescence, 48 h. 420,000 compounds, 12% hits; also: % is scaled to controls: 0 for no effect and ±100 for the full control effect; nearly all actives have a fitted effect of over 55% in size
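Chicken DT40 Tdp1-/- cells stably complemented with human TDP1 were seeded at 400 cells/well in medium containing 20 nM camptothecin, exposed to pin-transferred compounds, and grown at 37 °C for at least 48 hr. Viability was read as ATP luminescence.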
* marks the source's active call; other numbers are inactive results; ! = not active in a repeat; [ ] = remark or other dose. Unless noted, calls follow the shape of the dose curve; as a rule, active = well fitted curve in the direction sought with a large enough effect; inconclusive = small, poorly fitted or top-dose-only effect, or another doubt; inactive = no such curve, though single readings can be large; an effect the other way counts as inactive or inconclusive. Potency is read from the fitted curve at half-maximal effect.

CCn1cc(C2=NC(CC(C)C)CO2)c2ccccc21 (centres undefined) was read as DT40 TDP1 no CPT 15µM* and TDP1 cell CPT inconclusive.
COc1ccc(C(=O)Nc2ccc(C3=NNC(=O)CC3C)cc2NC(=O)c2ccc(OC)cc2)cc1 (centres undefined) was read as DT40 TDP1 no CPT 23µM*, TDP1 inh 5% and TDP1 cell CPT inconclusive.
For CCC1=[N+](C)CCn2c(C)ccc21 the results were ClpP mod -8%, DT40 TDP1 no CPT -25%, TDP1 inh 6% and TDP1 cell CPT -7%.
`CCN(CC)C(=O)c1ccc(S(=O)(=O)N2CCC(c3nc4ccccc4s3)CC2)cc1` gave ClpP mod 1%, DT40 TDP1 no CPT 10µM*, TDP1 inh 2% and TDP1 cell CPT 7.3µM*.
`O=S(=O)(Nc1cccc(C(F)(F)F)c1)c1ccc(NS(=O)(=O)c2ccc3c(c2)OCCO3)cc1` gave ClpP mod 0%, DT40 TDP1 no CPT 1% and TDP1 cell CPT -27%.
For CCCCCC(=O)N1C[C@@H](n2cc(C3CC3)nn2)[C@H](O)C[C@@H]1c1ccc(Cl)cc1 the results were ClpP mod 2%, DT40 TDP1 no CPT 21µM* and TDP1 cell CPT 16µM*.
For COc1cccc(Nc2nc(-c3sc(NC(=O)CC(C)C)nc3C)cs2)c1 the results were ClpP mod 2%, DT40 TDP1 no CPT 23µM*, TDP1 inh 2% and TDP1 cell CPT 13µM*.
For O=C(NCCc1ccc(Cl)cc1)c1ccc2c(c1)N(Cc1cccc(Cl)c1)C(=O)c1ccccc1S2(=O)=O the results were ClpP mod -1%, DT40 TDP1 no CPT 7.3µM*, TDP1 inh 5% and TDP1 cell CPT inconclusive.
For O=C1CCCc2oc3c(c21)CCCC3 the results were DT40 TDP1 no CPT -9%, TDP1 inh 3% and TDP1 cell CPT 28%.
Cn1c(=O)n(C/C=C/c2ccccc2)c(=O)c2c1nc1n2CCN1c1ccccc1 was read as ClpP mod -2%, DT40 TDP1 no CPT -2%, TDP1 inh 3% and TDP1 cell CPT 4%.
`CCOC(=O)c1c(NC(=O)C2=C(C)NC(=S)NC2c2ccc(C)cc2)sc(C)c1C` (centres undefined) gave ClpP mod -3%, DT40 TDP1 no CPT 13µM*, TDP1 inh -3% and TDP1 cell CPT inconclusive.
For CC1CCCCN1C(=O)c1cccc(NC2=C(Cl)C(=O)N(Cc3ccccc3)C2=O)c1 (centres undefined) the results were ClpP mod 0%, DT40 TDP1 no CPT inconclusive, TDP1 inh 5% and TDP1 cell CPT inconclusive.
`Cc1ccc(NC(=O)COc2ccccc2)c(NC(=O)c2ccccc2C)c1` gave ClpP mod 1%, DT40 TDP1 no CPT 21µM* and TDP1 cell CPT inconclusive.
For Clc1ccc2nc(-c3ccc(N4CCOCC4)cc3)c(Nc3ccccc3)n2c1 the results were ClpP mod 3%, DT40 TDP1 no CPT inconclusive, TDP1 inh -3% and TDP1 cell CPT inconclusive.
Screening Cc1ccnc(NS(=O)(=O)c2ccc(NC(=O)C(C)(C)C)cc2)n1 returned ClpP mod -3%, DT40 TDP1 no CPT 2%, TDP1 inh 1% and TDP1 cell CPT -7%.
For N#Cc1cc[n+](CC(=O)c2ccc(NC(=O)c3ccccc3)cc2)cc1 the results were ClpP mod 2%, DT40 TDP1 no CPT -6%, TDP1 inh 5% and TDP1 cell CPT -9%.
`CCN(CC)S(=O)(=O)c1ccc(N2CCOCC2)c(NC(=O)c2ccco2)c1` gave DT40 TDP1 no CPT inconclusive, TDP1 inh 0% and TDP1 cell CPT inconclusive.
Screening CCn1c(=O)cc(SCC(=O)NCCc2ccc(Cl)cc2)c2ccccc21 returned ClpP mod -14%, DT40 TDP1 no CPT inconclusive, TDP1 inh 6% and TDP1 cell CPT -7%.
O=C(c1ccc(COc2ccccc2Cl)o1)N1CCN(Cc2ccc3c(c2)OCO3)CC1 was read as ClpP mod -3%, DT40 TDP1 no CPT 21µM*, TDP1 inh 7% and TDP1 cell CPT 16µM*!.
For CCc1ccc(C(C)NC(=O)c2cc(C)oc2C)cc1 (centres undefined) the results were ClpP mod -1%, DT40 TDP1 no CPT 23µM*, TDP1 inh -2% and TDP1 cell CPT 21µM*.
`CC1=C(C(=O)Nc2ccccc2C)C(c2cccnc2)n2nc(SCc3ccccc3F)nc2N1` (centres undefined) gave ClpP mod 2%, DT40 TDP1 no CPT -23%, TDP1 inh 6% and TDP1 cell CPT -17%.
CCN(CC)CCCC(C)Nc1cc(/C=C/c2ccccc2Cl)nc2cc(Cl)ccc12 (centres undefined) was read as ClpP mod 4%, DT40 TDP1 no CPT 0.89µM*, TDP1 inh 0% and TDP1 cell CPT 0.63µM*.
For CCOC(=O)c1c(C)n(-c2ccccc2)c2ccc(OC(=O)c3ccc(OCC)c(OCC)c3)cc12 the results were ClpP mod -30%, DT40 TDP1 no CPT 18µM*, TDP1 inh 3%[12.3 µM] and TDP1 cell CPT inconclusive.
For CCN1CCN(CCCNC(=O)c2cc3c(=O)n(C)c4ccccc4c3s2)CC1 the results were ClpP mod 4%, DT40 TDP1 no CPT 10µM*, TDP1 inh 2% and TDP1 cell CPT inconclusive.
`O=C(NCCCN1CCN(Cc2ccccc2)CC1)C1CCN(c2nnc(-n3cccc3)s2)CC1` gave ClpP mod 2%, DT40 TDP1 no CPT 26µM*, TDP1 inh 7% and TDP1 cell CPT inconclusive.
`CCCc1cc(=O)oc2cc(C)cc(OC(C)C(=O)NCCN3CCOCC3)c12` (centres undefined) gave ClpP mod 4%, DT40 TDP1 no CPT -1%, TDP1 inh 5% and TDP1 cell CPT -17%.
For COc1ccc(CN(C)C(=O)C2CCN(S(=O)(=O)c3cccs3)CC2)cc1F the results were ClpP mod 0%, DT40 TDP1 no CPT inconclusive, TDP1 inh -1%[56.1 µM] and TDP1 cell CPT inconclusive.
For COc1ccccc1C(=O)C1CCCN(Cc2cccc3nccnc23)C1 (centres undefined) the results were DT40 TDP1 no CPT -27%, TDP1 inh 3% and TDP1 cell CPT -23%.
`Cc1ccc(OCC(=O)Nc2ccncc2)c(C)c1` gave ClpP mod 0%, DT40 TDP1 no CPT 8.2µM* and TDP1 cell CPT 21µM*.
`CCCC(=O)N(c1ccc(OCC)cc1)S(=O)(=O)c1ccc2c3c(cccc13)C(=O)N2C` gave ClpP mod -8%, DT40 TDP1 no CPT 13µM*, TDP1 inh -4% and TDP1 cell CPT 15µM*.
Screening N#Cc1ncc(-c2ccc3c(c2)OCCOCCOCCOCCOCCO3)nc1C#N returned ClpP mod 32µM*, DT40 TDP1 no CPT 13µM*, TDP1 inh 5% and TDP1 cell CPT 12µM*.
For COc1ccc(-c2c(C(=O)c3ccc(Br)cc3)[nH]c(N)c2C(=O)c2ccccc2)cc1OC the results were ClpP mod 1%, DT40 TDP1 no CPT 21µM* and TDP1 cell CPT inconclusive.
`CC(=O)N/C(=C\c1ccccc1)C(=O)OCC(=O)NC(C)C12CC3CC(CC(C3)C1)C2` (centres undefined) gave ClpP mod 0%, DT40 TDP1 no CPT 21µM*, TDP1 inh 3% and TDP1 cell CPT 15µM*.
